Source: PubChem BioAssay AID651567 (National Center for Advancing Translational Sciences (NCATS), 2012)
The whole screen tested about 1,200 compounds, of which about 10 (0.8%) were called active. Not shown: some 4% with an inconclusive outcome. The sample holds actives, similar compounds and a random draw of the others, so the mix is not that of the screen. Calls follow the shape of the dose curve; as a rule, active = well fitted inhibition curve with a large enough effect; inconclusive = small, poorly fitted or top-dose-only effect; inactive = no such curve, though single readings can be large or run the other way.

Test: qHTS Assay to Find Inhibitors of Chronic Active B-Cell Receptor Signaling: Hit Validation in OCI-Ly3 Assay
Conditions: OCI-Ly3 IkB-luciferase reporter, Chroma-Glo luminescence, 4 h; series mostly up to 46.1 µM
Description: Diffuse large B-cell lymphoma (DLBCL) is the most common category of non-Hodgkin lymphoma, with ~20,000 new cases per year in the United States. DLBCL should be regarded as a collection of different neoplasms. Microarray gene expression analysis has defined two principal types of DLBCL, named for their similarity to normal B cell stages or activation states: a germinal center B-cell (GCB) type, and an activated B-cell (ABC) type. In ABC-DLBCL, a constitutive high-level activity of the NF-kappaB family of transcription factors has been observed (1) and NF-kappaB target genes are more highly expressed in ABC primary tumors than in GCB tumors. Functional studies have shown a constitutive high-level activity of the IkappaB (inhibitor of kappa-B) kinase (IKK) complex. […] Further analysis of DLBCL primary tumors for NF-kappaB target gene expression imply that although CARD11 is required for constitutive IKK activity in all ABC-DLBCL lines, mutations in CARD11 may be the root cause of IKK activation only in lines or tumors with such mutations. In other words, CARD11 mutations may explain NF-kappaB activation in only 10% of ABC-DLBCL cases. […] This process has been termed 'chronic active BCR signaling' (CABS). The goal of this screen is to find small-molecule inhibitors of the CABS pathway found in ABC-DLBCL lines using a cell-based assay that measures IkappaBalpa stability, which has already been extensively validated in the OCI-Ly3 line (PubChem AID:445; REF: 4). […] Hits from the primary screen were tested in this selectivity secondary assay. NIH Molecular Libraries Probe Production Network [MLPCN] NIH Chemical Genomics Center [NCGC] MLPCN Grant: R03 DA031086 PI Name: Dr. R. Eric Davis
Cells were seeded in 1536-well plates at 5000 cells/3ul in IMDM medium containing 0.5% FBS, w/o phenol red, L-glutamine, 25 mM HEPES, 3 mg/ml sodium bicarbonate. After centrifugation for 1 min. at 1000 rpm, 23 nl of compounds or DMSO were delivered to each well using a pin tool. Then 1ul 80ng/ml doxycycline was dispensed into white solid 1536-well plates and the plates were incubated at 37C/5% C02 in a cell incubator for 4 hrs. Then 4 ul Chroma-Glo luminescent substrate mix (Promega) was added to each well. The plate was incubated at R.T. for 10-15 min. The plates were measured on a ViewLux plate reader for green luminescence (540/20 nm filter) and red luminescence (618/8 nm filter). The green and red luminescent signals were corrected for red and green luminescence filter overlap using previously determined filter calibration constants (determined using the procedure outlined in the Promega Technical Manual). The %Activity was determined from the ratio of corrected green/red luminescent values. Green luminescent and ratio %Activity was determined by normalizing to the difference in signal between basal cells (0% Activity) and cells incubated with 10 uM of the proteasome inhibitor MG-132 (100% Activity). Red luminescent %Activity was normalized to the difference between red luminesence in basal cells (0%Activity) and zero luminescence (-100% Activity). Concentration-response curves were fitted to the signals arising from the green luminescence (I-kappa-B-alpha-luciferase fusion; IkB-luc) and the red luminescence (unfused luciferase; luc) as well as the calculated ratio. The concentration-effect curves were then classified based on curve quality (r2), response magnitude and degree of measured activity. Compounds were then categorized based on their concentration-response curves for all three datasets (Ikb-luc, luc and ratio).
Potency is read from the fitted curve at half-maximal effect.

Potency, inactive:
Cc1cc(Cl)n2c(nc3ccccc32)c1C#N
CCOc1ccc(Nc2cc(C)nc(-n3nc(C)cc3C)n2)cc1
CC(/C=N/NC(=O)c1cc(-c2ccc(Cl)cc2)nc2ccccc12)=C\c1ccco1
O=C(N/N=C/c1cccs1)c1cc(-c2ccncc2)nc2ccccc12
COc1cc(S(=O)(=O)N2CCCCC2)ccc1NC(=O)/C=C/c1ccccc1
COc1ccc(COC(=O)C2=C(C)NC(=O)NC2c2cc(Br)c(O)c(OC)c2)cc1 (stereo not drawn)
COc1ccc(CN2C[C@H]3CCCN3c3cc(Br)ccc3S2(=O)=O)cc1
COc1cc2c(cc1OC)-c1cc(NC3CCCCC3)nc(=O)n1CC2
c1ccc(-c2cc(-c3nnc4n3N=C(c3ccc5ccccc5c3)CS4)[nH]n2)cc1
COc1ccc(C2=NC(C)(C)Cc3cc(OC)c(OC)cc32)cc1OC
Cc1cccc(C)c1NS(=O)(=O)c1ccc(-c2cnc(C3CC3)o2)cc1
O=C(N/N=C/c1ccc(O)cc1)c1[nH]c2ccc(Br)cc2c1-c1ccccc1
Cc1cccc(N(C)S(=O)(=O)c2ccc(-c3cnc(C4CC4)o3)cc2)c1
CCN(CC)c1ccc(-c2nn3c(-c4n[nH]c5c4CCC5)nnc3s2)cc1
CC(=O)N1c2ccc(C)cc2C(c2ccccc2)CC1C (stereo not drawn)
COC(=O)c1ccc(C)c(NS(=O)(=O)c2ccc3c(c2)OCCO3)c1
COc1ccc(C2=Nn3c(nnc3-c3ccccc3OC)SC2)cc1OC
CC1C(=O)N2CCCc3cc(NC(=O)c4ccccc4Br)cc1c32 (stereo not drawn)
Cc1ccc(-c2cc(C(=O)N/N=C/c3c(C)nn(-c4ccccc4)c3C)[nH]n2)cc1
COc1ccccc1C(=O)Nc1ccccc1SC(=O)c1ccccc1OC
COc1cc(Cc2nccc3cc(OC)c(OC)cc23)c(NC(C)=O)cc1OC
COc1ccc(OC)c(C2CC(=O)c3c([nH]c(C(=O)OC(C)C)c3C)C2)c1 (stereo not drawn)
C=C1C(O)[C@@H]2O[C@]3(CC[C@H](/C=C/C(C)[C@@H]4CC(C)=CC5(O[C@H](C[C@@](C)(O)CO)CCC5O)O4)O3)CC[C@H]2O[C@@H]1C(O)CC(C)[C@H]1OC2(CCCCO2)CCC1C (stereo partly drawn)
Cc1noc(C)c1CSc1nc2[nH]ncc2c(=O)n1-c1ccccc1
O=C(Nc1ccc(N2CCCC2)cc1)c1cc(Cl)ccc1Cl
COc1cc2c(cc1OC)C(c1cc3cc(OC)c(OC)cc3[nH]c1=O)N(C(=O)C1CC1)CC2 (stereo not drawn)
COc1ccc(-c2noc(CSc3nc(N)c(-c4ccccc4)c(=O)[nH]3)n2)cc1OC
Cc1cccc(OCCN2C(=O)C(=O)c3cc(C)ccc32)c1
Cc1[nH]n(C(N)=S)c(=O)c1N=Nc1ccc2ccccc2c1
COc1c(Br)cc(Br)cc1/C=N/NC(=O)c1cccnc1
Cc1cc(=O)c(C(=O)Nc2cccc(N3CCCC3=O)c2)nn1-c1ccccc1Cl
Cc1ccccc1Nc1c(N)c(=O)oc2ccccc12
CCOc1ccccc1/C=N/Nc1nc2c(N)ncnc2n1[C@H]1O[C@@H](CO)[C@H](O)[C@@H]1O
CCN1C(=O)c2cccc3c(NC(=O)c4ccc(OC)c(OC)c4)ccc1c23
CCC1=Nc2cc(C(=O)NCc3ccco3)ccc2Sc2ccccc21
CCOc1c(OC)cccc1C1CC(=O)Nc2cc(OC)c(OC)cc21 (stereo not drawn)
CCN1C(=O)C(O)(C2COC(C)(C)CC2=O)c2cc(Br)ccc21 (stereo not drawn)
CCOCCOC(=O)c1[nH]c2c(c1C)C(=O)CC(c1ccccc1)C2 (stereo not drawn)
Cc1ccc2nc(NC(=O)c3ccccn3)sc2c1
O=C1N/C(=C/c2ccc(N3CCOCC3)o2)C(=O)N1c1cccc(Cl)c1
CCOC(=O)c1c(C)oc2c1cc(NS(=O)(=O)c1ccc(C(=O)O)cc1)c1ccccc12
Cc1ccc(Nc2nc(-c3c(C)nc4ncccn34)cs2)cc1
C[C@]12C=CC(=O)C=C1CC[C@@H]1[C@@H]2[C@@H](O)C[C@@]2(C)[C@H]1CC[C@]2(O)C(=O)COC(=O)CCC(=O)O
COc1ccccc1-n1cnc2cc(NCc3cccs3)ccc21
Nc1ncnc2c1ncn2C1OC(C(=O)NC2CC2)C(O)C1O (stereo not drawn)
C/C(Cl)=C\Cn1c(O)c(N=NC(N)=S)c2cc(Br)ccc21
COc1cc(/C=C/c2ccc3cccc(O)c3n2)cc(OC)c1OC
CNC(=O)c1cccc(NC(=O)C(C)c2ccc3cc(OC)ccc3c2)c1 (stereo not drawn)
C#CCOc1ccc(C2C3=C(COC3=O)Nc3cc4c(cc32)OCO4)cc1OC (stereo not drawn)
CCOc1cc(/C=C(/C#N)C(=O)Nc2ccc(O)cc2)cc(Br)c1O
Cc1cc(C)c(S(=O)(=O)Nc2ccc3c4c(cccc24)CC3)c(C)c1
CCCCC[C@H](O)/C=C/[C@@H]1[C@@H](C/C=C\CCCC(=O)O)[C@H]2CO[C@@H]1C2
COc1cccc(CSc2nc3ccccc3cc2C=O)c1
O=C(c1ccc(Cl)cc1)c1cc([N+](=O)[O-])ccc1N1CCOCC1
COc1ccc(C(C)=O)cc1COC(=O)c1ccc(N)c([N+](=O)[O-])c1
O=C(CNC(=O)c1ccco1)N=Nc1c(O)n(CCc2ccccc2)c2ccccc12
CSc1nc(SCC(=O)NCc2ccco2)c2c3c(sc2n1)COC(C)(C)C3
Cc1ccc(N=Nc2c(C)[nH]n(C(N)=S)c2=O)cc1
CC1=Nc2ccccc2/C1=C\c1sc(Nc2ccc(C)cc2)nc1O
COc1cccc(Nc2sc(C(=O)c3ccc(Cl)cc3)c(N)c2C(=O)NCc2ccc(C)cc2)c1
Cc1onc(-c2ccccc2)c1-c1nc2cc(Cl)ccc2c(=O)o1
COc1ccccc1NC(=O)Cn1nnc(C(=O)NCc2cccs2)c1N
Cc1nnc(C)n1/N=C/c1cc2ccccc2nc1Cl
CC(C)Oc1ccccc1C1CC(=O)Nc2cc3c(cc21)OCCO3 (stereo not drawn)
CCCNS(=O)(=O)c1cccc(C(=O)OCc2cc(=O)oc3cc(OC)ccc23)c1
COc1ccc(-c2c(C)nn3c(N)c(C#N)cnc23)cc1OC
O=C(/C=C/c1cccc(Cl)c1)c1nc2ccccc2[nH]1
CCCCC[C@H](O)/C=C/[C@@H]1[C@@H](C/C=C\CCCC(=O)O)[C@@H](O)C[C@H]1O
CCOc1ccc2c(c1)C(C)=CC(C)(C)N2S(=O)(=O)c1ccc(NC(C)=O)cc1
O=C(O)CCCN1C(=O)/C(=C\c2ccccc2OCc2ccccc2)SC1=S
COc1cc(OC)c(OC)cc1/C=C1\CCC/C(=C\c2cc(OC)c(OC)cc2OC)C1=O
COc1cc2c(c(OC)c1OC)-c1ccc(OC)c(=O)cc1[C@@H](N(C)CC#CCO)CC2
CCOC(=O)CSc1nc(C)c2cccc(C)c2n1
CCOc1cc(CNc2ccc3c(c2)OCCO3)cc(Br)c1OCC
Cc1ccc(NS(=O)(=O)c2cc(-c3n[nH]c(=O)c4ccccc34)ccc2C)cc1
Cc1noc(C)c1COc1ccc(CC(=O)NCc2ccccc2)cc1
Cc1ccc2[nH]c(-c3cccc(F)c3)cc(=O)c2c1
COc1ccccc1-c1nnc(Nc2nc3c(OC)cccc3s2)o1
NNC(=O)c1[nH]c2ccccc2c1-c1ccccc1
COc1cccc(-c2nnc(Nc3nc4c(F)cccc4s3)o2)c1
COc1ccc(CCNc2oc(-c3ccc(OC)c(OC)c3)nc2P(=O)(OC)OC)cc1OC
C=CCNc1ncnc2c1ncn2C1OC(CO)C(O)C1O (stereo not drawn)
COc1ccc(-c2noc(CSc3nc(N)c(-c4ccccc4)c(=O)[nH]3)n2)cc1
COc1cc2c(cc1OC)-c1cc(NC3CCCC3)nc(=O)n1CC2
CC(Oc1ccc(Br)cc1)c1nc2c3ccccc3nc(=S)n2[nH]1 (stereo not drawn)
CCOC(=O)c1ccc(NC(=O)Nc2ccon2)cc1
OC[C@H]1O[C@@H](n2cnc3c(NC4CCCC4)nc(Cl)nc32)[C@H](O)[C@@H]1O
O=C(O)c1ccc(CSc2nnc(-c3ccco3)o2)cc1
C=CCn1c(SCC(=O)NCCO)nc2sc(C)c(C)c2c1=O
COC(=O)c1cc(C(=O)N2CCN(c3cccc(Cl)c3)CC2)cc([N+](=O)[O-])c1
Nc1ccc(C(=O)n2c3ccccc3c3ccccc32)cc1
O=c1cc(-c2cccc(F)c2)[nH]c2ccccc12
CCc1ccc(CCC(=O)Nc2sc3c(c2C#N)CCCC3)o1
Fc1ccc(/C=N/NC2=Nc3cccc4cccc2c34)cc1
COC(=O)c1cccc(-n2sc3ccccc3c2=O)c1
CCOc1cc(C(=O)N/N=C/C(Br)=C/c2ccccc2)cc(OCC)c1OCC
COc1ccc2c(c1)sc1nc(-c3ccccc3)cn12
COc1cc(/C=C/c2ccc3cccc(O)c3n2)c(Br)cc1O
Fc1cccc2sc(Nc3nnc(-c4ccccc4)o3)nc12

Potency, active:
Cc1nn(-c2ccccc2)c(C)c1/C=N/NC(=O)c1cc(-c2cccs2)[nH]n1 18.4 µM
COc1ccc(C(=O)/C=C/c2ccc(OC)c(Cn3nnc4ccccc43)c2)cc1 16.4 µM
CCn1c(O)c(N=NC(=S)NCC2CCCO2)c2ccccc21 (stereo not drawn) 20.6 µM
CC(=O)Nc1cc(N=Cc2ccc(O)cc2O)c(Cl)cc1Cl 14.6 µM
